Key:
[1] = biological target: Tyrosine-protein kinase CSK (Homo sapiens) (UniProt P41240); conditions: at 1 µM;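 note: each value is an averaged inhibition reading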
[2] = biological target: T1, Discoidin domain-containing receptor 2 (Homo sapiens) (UniProt Q16832); conditions: at 0.1 µM
T1 sequence (whole entry): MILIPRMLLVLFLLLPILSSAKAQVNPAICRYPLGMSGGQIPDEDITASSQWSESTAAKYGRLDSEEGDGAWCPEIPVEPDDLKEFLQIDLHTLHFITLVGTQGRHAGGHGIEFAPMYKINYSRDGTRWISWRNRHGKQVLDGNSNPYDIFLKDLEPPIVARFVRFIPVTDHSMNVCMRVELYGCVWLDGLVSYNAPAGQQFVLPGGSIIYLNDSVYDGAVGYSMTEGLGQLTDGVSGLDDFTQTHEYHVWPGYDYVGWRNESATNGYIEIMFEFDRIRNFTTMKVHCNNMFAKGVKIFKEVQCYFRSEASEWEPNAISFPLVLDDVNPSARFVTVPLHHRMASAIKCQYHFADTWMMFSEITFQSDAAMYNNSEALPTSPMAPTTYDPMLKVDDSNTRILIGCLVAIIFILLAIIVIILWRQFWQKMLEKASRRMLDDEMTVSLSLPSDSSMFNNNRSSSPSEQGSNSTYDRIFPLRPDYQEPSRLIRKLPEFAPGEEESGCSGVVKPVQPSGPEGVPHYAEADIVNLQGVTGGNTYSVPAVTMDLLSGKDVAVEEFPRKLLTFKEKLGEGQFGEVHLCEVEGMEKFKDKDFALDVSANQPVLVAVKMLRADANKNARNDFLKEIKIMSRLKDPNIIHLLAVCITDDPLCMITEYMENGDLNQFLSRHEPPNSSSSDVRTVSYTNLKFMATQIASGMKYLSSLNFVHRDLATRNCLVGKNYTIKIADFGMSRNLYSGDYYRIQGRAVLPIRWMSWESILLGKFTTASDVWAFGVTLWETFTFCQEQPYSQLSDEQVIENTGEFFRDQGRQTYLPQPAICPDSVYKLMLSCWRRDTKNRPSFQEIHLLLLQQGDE

[3] = biological target: T1, Discoidin domain-containing receptor 2 (Homo sapiens); conditions: at 1 µM
[4] = biological target: Epidermal growth factor receptor (Homo sapiens) (UniProt P00533); conditions: at 0.1 µM
[5] = biological target: Epidermal growth factor receptor (Homo sapiens) (UniProt P00533); conditions: at 1 µM
[6] = system: Epidermal growth factor receptor (Homo sapiens), P00533 [L858R]; conditions: at 0.1 µM
Sequence of Epidermal growth factor receptor (Homo sapiens), P00533 [L858R] (P00533 whole entry L858R): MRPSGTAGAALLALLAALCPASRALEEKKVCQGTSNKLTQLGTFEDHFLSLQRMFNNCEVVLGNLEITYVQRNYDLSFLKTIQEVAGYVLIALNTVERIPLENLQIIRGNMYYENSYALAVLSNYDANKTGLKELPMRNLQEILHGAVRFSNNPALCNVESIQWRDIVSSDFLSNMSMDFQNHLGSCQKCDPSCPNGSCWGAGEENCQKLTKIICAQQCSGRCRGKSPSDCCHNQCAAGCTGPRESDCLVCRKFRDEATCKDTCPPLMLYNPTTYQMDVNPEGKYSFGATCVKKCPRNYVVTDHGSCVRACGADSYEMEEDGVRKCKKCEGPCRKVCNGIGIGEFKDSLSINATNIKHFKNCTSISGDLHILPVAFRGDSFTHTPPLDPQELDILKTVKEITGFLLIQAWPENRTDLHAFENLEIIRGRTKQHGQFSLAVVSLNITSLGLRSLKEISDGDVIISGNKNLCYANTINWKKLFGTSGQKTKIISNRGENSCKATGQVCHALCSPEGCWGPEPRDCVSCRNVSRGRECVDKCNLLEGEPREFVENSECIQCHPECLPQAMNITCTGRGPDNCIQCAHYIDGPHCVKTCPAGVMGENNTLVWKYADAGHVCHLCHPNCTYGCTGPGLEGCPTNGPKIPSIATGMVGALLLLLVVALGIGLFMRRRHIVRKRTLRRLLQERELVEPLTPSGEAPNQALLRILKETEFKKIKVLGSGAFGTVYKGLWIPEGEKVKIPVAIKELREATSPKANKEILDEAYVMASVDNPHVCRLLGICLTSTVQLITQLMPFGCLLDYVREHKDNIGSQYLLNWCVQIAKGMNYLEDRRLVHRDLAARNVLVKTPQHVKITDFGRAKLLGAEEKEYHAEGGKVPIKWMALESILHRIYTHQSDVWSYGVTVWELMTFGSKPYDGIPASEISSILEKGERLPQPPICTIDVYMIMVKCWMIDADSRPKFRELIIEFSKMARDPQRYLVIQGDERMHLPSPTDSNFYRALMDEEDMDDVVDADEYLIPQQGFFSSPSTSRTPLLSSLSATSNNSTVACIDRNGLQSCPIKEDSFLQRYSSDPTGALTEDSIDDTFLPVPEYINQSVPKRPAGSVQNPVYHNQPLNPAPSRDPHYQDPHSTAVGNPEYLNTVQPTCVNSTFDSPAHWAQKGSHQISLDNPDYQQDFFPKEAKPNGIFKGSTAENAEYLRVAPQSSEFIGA

[7] = system: Epidermal growth factor receptor (Homo sapiens), P00533 [L858R]; conditions: at 1 µM
[8] = system: Epidermal growth factor receptor (Homo sapiens), P00533 [L861Q]; conditions: at 0.1 µM
[9] = system: Epidermal growth factor receptor (Homo sapiens), P00533 [L861Q]; conditions: at 1 µM
[10] = system: Epidermal growth factor receptor (Homo sapiens), P00533 [T790M]; conditions: at 0.1 µM
Sequence of Epidermal growth factor receptor (Homo sapiens), P00533 [T790M] (P00533 whole entry T790M): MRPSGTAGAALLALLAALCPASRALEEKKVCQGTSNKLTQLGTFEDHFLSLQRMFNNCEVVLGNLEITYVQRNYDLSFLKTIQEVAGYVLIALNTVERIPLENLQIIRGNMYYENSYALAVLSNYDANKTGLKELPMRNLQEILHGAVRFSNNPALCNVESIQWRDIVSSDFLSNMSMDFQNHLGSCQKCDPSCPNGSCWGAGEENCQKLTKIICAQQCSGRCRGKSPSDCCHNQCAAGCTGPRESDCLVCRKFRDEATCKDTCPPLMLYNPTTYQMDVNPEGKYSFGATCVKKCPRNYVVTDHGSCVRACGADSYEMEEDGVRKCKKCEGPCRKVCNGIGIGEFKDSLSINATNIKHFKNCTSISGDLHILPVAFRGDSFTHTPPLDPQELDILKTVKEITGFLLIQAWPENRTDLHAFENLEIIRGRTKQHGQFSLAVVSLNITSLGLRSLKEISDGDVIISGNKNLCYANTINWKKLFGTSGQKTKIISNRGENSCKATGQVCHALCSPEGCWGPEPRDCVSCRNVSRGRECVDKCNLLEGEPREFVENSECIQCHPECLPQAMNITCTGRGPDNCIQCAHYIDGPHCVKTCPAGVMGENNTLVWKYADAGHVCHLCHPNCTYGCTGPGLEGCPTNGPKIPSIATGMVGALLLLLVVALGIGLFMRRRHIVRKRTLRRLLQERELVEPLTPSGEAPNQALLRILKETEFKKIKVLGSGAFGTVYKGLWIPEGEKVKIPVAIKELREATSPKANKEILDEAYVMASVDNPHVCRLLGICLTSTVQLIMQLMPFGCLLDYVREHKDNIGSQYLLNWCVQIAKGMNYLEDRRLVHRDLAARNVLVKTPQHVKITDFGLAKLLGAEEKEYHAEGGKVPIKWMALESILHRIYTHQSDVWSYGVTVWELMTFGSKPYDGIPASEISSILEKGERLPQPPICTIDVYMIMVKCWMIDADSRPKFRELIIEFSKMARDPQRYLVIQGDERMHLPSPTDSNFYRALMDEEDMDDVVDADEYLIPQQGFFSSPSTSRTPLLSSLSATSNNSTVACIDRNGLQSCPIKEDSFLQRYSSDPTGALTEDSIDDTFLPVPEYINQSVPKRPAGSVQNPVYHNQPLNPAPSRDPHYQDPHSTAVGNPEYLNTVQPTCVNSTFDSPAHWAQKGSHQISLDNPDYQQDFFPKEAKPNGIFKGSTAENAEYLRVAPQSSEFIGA

[11] = system: Epidermal growth factor receptor (Homo sapiens), P00533 [T790M]; conditions: at 1 µM
[12] = system: Epidermal growth factor receptor (Homo sapiens), P00533 [L858R,T790M]; conditions: at 0.1 µM
Sequence of Epidermal growth factor receptor (Homo sapiens), P00533 [L858R,T790M] (P00533 whole entry T790M/L858R, looked up): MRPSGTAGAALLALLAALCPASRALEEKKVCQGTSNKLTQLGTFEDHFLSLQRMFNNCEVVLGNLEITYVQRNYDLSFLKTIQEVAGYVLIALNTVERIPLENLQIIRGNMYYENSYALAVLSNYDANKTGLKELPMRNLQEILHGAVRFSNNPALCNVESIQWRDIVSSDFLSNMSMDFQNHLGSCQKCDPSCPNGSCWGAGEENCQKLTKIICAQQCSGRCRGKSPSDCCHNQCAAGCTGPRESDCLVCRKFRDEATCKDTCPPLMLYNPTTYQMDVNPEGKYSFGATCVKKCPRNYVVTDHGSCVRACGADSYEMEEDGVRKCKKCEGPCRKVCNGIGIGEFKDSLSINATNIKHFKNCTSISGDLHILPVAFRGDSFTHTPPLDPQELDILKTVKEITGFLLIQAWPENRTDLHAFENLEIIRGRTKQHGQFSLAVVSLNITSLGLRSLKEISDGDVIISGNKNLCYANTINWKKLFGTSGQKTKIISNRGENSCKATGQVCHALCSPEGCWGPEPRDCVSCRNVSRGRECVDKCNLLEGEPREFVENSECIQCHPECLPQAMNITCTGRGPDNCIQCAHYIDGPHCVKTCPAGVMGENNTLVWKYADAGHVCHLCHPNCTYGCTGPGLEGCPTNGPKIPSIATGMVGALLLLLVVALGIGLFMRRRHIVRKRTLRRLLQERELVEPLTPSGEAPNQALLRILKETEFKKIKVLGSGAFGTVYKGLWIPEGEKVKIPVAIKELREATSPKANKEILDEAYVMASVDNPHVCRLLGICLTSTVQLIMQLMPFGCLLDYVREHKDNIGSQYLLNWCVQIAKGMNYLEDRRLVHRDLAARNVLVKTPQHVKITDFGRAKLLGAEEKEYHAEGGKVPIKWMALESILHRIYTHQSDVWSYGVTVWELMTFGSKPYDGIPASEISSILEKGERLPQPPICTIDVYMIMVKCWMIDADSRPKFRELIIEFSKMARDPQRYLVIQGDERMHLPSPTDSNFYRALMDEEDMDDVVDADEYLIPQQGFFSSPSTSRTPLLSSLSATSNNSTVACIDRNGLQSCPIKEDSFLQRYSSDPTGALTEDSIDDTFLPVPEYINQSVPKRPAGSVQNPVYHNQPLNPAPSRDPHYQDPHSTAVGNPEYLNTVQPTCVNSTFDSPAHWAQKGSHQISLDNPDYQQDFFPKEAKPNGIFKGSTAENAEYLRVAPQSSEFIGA

[13] = system: Epidermal growth factor receptor (Homo sapiens), P00533 [L858R,T790M]; conditions: at 1 µM
[14] = biological target: Ephrin type-A receptor 2 (Homo sapiens) (UniProt P29317); conditions: at 0.1 µM
Sequence of Ephrin type-A receptor 2 (Homo sapiens) (P29317 whole entry): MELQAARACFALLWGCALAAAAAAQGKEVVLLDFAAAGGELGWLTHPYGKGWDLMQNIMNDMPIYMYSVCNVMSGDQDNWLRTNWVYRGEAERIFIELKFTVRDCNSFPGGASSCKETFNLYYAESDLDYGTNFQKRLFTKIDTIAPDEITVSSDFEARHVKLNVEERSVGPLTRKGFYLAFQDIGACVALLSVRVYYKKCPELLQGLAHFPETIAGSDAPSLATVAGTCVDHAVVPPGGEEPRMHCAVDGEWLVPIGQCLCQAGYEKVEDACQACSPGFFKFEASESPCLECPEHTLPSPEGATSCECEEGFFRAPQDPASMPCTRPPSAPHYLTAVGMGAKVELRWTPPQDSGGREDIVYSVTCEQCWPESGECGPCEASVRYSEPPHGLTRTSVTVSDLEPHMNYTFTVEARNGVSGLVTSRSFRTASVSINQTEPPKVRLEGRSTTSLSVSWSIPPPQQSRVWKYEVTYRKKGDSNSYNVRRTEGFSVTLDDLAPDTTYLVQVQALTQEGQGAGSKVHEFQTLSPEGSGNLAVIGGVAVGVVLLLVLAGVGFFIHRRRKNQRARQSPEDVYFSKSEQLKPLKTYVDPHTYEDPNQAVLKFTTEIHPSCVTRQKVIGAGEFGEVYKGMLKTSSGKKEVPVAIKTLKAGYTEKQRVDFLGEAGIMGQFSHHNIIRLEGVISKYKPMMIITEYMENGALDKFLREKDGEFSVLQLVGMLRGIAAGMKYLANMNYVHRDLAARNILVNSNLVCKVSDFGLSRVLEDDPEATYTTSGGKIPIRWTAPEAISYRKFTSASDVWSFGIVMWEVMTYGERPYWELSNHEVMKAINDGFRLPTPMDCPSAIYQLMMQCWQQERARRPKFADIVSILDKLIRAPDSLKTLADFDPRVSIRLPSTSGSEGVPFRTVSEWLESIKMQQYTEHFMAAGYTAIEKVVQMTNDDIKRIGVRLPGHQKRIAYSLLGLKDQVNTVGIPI

[15] = biological target: Ephrin type-A receptor 2 (Homo sapiens) (UniProt P29317); conditions: at 1 µM
[16] = biological target: T2, Ephrin type-A receptor 3 (Homo sapiens) (UniProt P29320); conditions: at 0.1 µM
T2 sequence (whole entry): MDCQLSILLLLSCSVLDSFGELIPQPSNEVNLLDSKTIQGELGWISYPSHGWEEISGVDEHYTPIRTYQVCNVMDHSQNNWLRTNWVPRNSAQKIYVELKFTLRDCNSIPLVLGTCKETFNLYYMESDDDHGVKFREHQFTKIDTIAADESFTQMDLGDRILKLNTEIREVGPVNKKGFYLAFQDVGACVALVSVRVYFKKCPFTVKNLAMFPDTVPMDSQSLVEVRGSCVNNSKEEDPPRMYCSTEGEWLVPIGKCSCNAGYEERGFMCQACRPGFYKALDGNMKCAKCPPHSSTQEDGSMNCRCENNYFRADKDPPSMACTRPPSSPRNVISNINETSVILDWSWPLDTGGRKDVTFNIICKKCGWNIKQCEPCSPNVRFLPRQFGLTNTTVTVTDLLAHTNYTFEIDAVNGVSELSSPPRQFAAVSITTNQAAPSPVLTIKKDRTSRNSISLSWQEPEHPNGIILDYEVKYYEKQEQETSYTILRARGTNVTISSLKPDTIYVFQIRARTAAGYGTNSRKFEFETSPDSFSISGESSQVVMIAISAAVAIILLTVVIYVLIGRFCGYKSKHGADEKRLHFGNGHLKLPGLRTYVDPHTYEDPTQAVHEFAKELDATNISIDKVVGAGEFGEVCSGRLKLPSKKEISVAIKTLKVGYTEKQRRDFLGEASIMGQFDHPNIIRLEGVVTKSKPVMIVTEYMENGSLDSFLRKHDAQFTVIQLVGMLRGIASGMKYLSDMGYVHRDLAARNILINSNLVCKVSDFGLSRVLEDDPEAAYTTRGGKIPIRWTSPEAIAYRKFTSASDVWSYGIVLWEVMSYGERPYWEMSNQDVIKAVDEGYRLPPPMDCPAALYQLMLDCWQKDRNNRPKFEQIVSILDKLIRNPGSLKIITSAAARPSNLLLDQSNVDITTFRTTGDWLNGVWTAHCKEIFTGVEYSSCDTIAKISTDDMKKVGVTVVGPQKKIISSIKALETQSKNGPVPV

[17] = biological target: T2, Ephrin type-A receptor 3 (Homo sapiens); conditions: at 1 µM
[18] = biological target: Ephrin type-A receptor 4 (Homo sapiens) (UniProt P54764); conditions: at 0.1 µM
[19] = biological target: Ephrin type-A receptor 4 (Homo sapiens) (UniProt P54764); conditions: at 1 µM
[20] = biological target: T3, Ephrin type-B receptor 2 (Homo sapiens) (UniProt P29323); conditions: at 0.1 µM;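 note: reported as mean inhibition of EPHB2, from the GSK PKIS dataset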
T3 sequence (whole entry): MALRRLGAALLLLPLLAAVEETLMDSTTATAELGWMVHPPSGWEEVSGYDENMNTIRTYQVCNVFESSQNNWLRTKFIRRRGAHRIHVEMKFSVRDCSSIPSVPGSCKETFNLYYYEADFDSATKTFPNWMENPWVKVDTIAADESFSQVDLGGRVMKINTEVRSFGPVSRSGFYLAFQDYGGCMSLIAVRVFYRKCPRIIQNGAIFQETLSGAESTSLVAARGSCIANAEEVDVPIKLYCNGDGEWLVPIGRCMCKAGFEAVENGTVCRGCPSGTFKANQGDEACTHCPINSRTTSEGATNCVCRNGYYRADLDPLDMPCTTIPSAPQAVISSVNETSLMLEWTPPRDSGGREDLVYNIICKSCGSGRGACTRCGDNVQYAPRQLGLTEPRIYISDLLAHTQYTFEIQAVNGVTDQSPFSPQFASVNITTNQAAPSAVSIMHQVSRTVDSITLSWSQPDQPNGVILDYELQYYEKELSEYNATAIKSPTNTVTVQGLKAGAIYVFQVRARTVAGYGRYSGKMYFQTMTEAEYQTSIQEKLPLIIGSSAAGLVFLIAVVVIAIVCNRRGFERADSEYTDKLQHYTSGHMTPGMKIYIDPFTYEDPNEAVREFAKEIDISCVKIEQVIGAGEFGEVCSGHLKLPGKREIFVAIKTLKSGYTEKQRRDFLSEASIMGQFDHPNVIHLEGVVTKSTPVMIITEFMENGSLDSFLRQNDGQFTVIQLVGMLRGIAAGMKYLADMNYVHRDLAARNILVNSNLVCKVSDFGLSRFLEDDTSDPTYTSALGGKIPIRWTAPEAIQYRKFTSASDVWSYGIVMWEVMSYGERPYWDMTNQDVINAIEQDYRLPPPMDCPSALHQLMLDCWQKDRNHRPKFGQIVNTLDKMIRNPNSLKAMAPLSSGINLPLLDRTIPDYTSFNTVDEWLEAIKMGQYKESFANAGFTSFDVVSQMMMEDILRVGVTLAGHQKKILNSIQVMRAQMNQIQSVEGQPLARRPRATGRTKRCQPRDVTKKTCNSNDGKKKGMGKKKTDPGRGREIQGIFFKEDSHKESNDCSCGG

Sequence of Tyrosine-protein kinase CSK (Homo sapiens) (P41240 2-450 limits assumed): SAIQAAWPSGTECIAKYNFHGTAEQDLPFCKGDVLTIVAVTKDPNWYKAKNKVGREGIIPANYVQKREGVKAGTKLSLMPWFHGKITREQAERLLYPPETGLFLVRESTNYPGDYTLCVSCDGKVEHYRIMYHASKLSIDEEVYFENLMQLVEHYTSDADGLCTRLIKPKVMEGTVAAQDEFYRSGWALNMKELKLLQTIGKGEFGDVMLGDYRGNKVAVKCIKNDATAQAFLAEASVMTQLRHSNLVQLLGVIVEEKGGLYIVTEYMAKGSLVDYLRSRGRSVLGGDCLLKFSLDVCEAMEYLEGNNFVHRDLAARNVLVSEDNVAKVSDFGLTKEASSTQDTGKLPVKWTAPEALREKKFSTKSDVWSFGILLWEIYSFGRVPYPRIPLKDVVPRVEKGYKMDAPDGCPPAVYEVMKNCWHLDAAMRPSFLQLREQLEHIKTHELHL

| SMILES | inhibition [1] [%] | inhibition [2] [%] | inhibition [3] [%] | inhibition [4] [%] | inhibition [5] [%] | inhibition [6] [%] | inhibition [7] [%] | inhibition [8] [%] | inhibition [9] [%] | inhibition [10] [%] | inhibition [11] [%] | inhibition [12] [%] | inhibition [13] [%] | inhibition [14] [%] | inhibition [15] [%] | inhibition [16] [%] | inhibition [17] [%] | inhibition [18] [%] | inhibition [19] [%] | inhibition [20] [%] |
| --- | --- | --- | --- | --- | --- | --- | --- | --- | --- | --- | --- | --- | --- | --- | --- | --- | --- | --- | --- | --- |
| CCn1c(-c2nonc2N)nc2c(C#CC(C)(C)O)nc(OC[C@@H](N)c3ccccc3)cc21 | -2.13 | 4.51 | 12.2 | 0.44 | 3.81 | -1.04 | -2.49 | -1.53 | -1.51 | -1.77 | -1.79 | -0.23 | 0.54 | -1.19 | 0.2 | -1.62 | 7.71 | -5.47 | 6.31 | 5 |
| CC(=O)Nc1cccc(C#Cc2cncnc2Nc2ccc(OCc3cccc(F)c3)c(Cl)c2)n1 | 3.91 | 2.33 | 1.71 | 69.5 | 77.7 | 24.8 | 72.5 | 29.1 | 55.6 | 0.03 | 9.1 | -2.43 | 3.75 | 2.75 | 1.53 | 0.44 | 0.58 | 1.13 | 5.16 | -1.46 |
| COc1ccc(-c2coc3ncnc(N)c23)cc1 | 0.88 | 2.79 | 2.69 | -0.38 | 2.37 | 1.46 | 1.48 | 1.51 | -0.75 | 1.2 | -0.41 | 3.68 | 1.07 | 1.21 | 1.62 | 2.58 | 3.4 | 7.51 | 3.15 | 4.53 |
| COc1ccc2cc(-c3c(-c4ccncc4)nc(-c4ccc([S+](C)[O-])cc4)n3C)ccc2c1 (stereo not given) | -2.89 | 1.35 | 3.95 | 6.79 | 3.4 | 2.1 | 0.76 | 1.88 | 1.02 | -0.14 | -0.54 | 1.75 | 0.88 | 1.69 | 1.61 | 3.89 | 5.2 | -2.82 | 8.03 | 3.58 |
| Nc1nc(-c2ccc3c(c2)C(=Cc2cc(Br)c(O)c(Br)c2)C(=O)N3)cs1 | -6.6 | 0.46 | 2.46 | 0.84 | 5.53 | -3.68 | 8.58 | 0.03 | 1.67 | -1.77 | -1.57 | -0.73 | 3.93 | -4.92 | -4.26 | -6.05 | -2.41 | -6.57 | -2.56 | -3.26 |
| CCc1cccc(NC(=O)Nc2ccc(Oc3ccc4nc(NC(=O)OC)[nH]c4c3)cc2)c1 | 3.75 | 78 | 80.2 | 8 | 7.33 | 2.52 | 5.42 | 0.96 | 2.05 | 1.06 | 1.6 | 3.59 | 4.31 | 49.4 | 65.7 | 13.9 | 10.1 | 52.3 | 72.3 | 44.5 |
| Cc1cccc(-c2n[nH]cc2-c2ccc3ncccc3n2)n1 | 0.97 | 0.57 | 0.86 | -0.16 | 0.24 | -0.08 | -1.71 | -1.59 | -1.42 | -0.88 | -0.3 | -1.54 | -0.13 | -2.12 | -2.51 | 0.6 | 3.6 | 3.45 | 4.46 | 1.55 |
| CS(=O)(=O)Nc1ccc(N/C=C2\C(=O)Nc3ccccc32)cc1 | -6.43 | 0.64 | 0.83 | 0.27 | 1.45 | -0.02 | -5.94 | 0.35 | -1.41 | -1.68 | -1.95 | 0.26 | -4.58 | -2.34 | -1.5 | -5.95 | -4.36 | -6.81 | -2.53 | -6.42 |
| Cc1ccc(C(=O)NC2CCCCC2)cc1-c1ccc(C(=O)NCC2CC2)cc1 | 1.73 | 3.79 | 6.99 | 10.6 | 14.3 | 1.02 | 0.13 | 1.18 | 0.87 | 0.94 | -2.05 | -0.59 | -0.67 | 2.02 | 1.67 | 5.5 | 5.14 | 8.35 | 3.57 | 6.79 |
| NC(=O)c1ccc(-c2nc(-c3ccccn3)c(-c3ccc4c(c3)OCO4)[nH]2)cc1 | 6.81 | 2.6 | 4.42 | 2.11 | 4.7 | 4.74 | 3.79 | 2.1 | 2.01 | -0.51 | 1.62 | 3.52 | -0.97 | -0.18 | -0.13 | 3.83 | 1.89 | 7.63 | 7.96 | 6.11 |

From ChEMBL document CHEMBL1961873, “Compounds: GSK PKIS; Assays: Nanosyn kinase panel” (2012)
